# Bioassay records (PubChem BioAssay)
# 697 NFkB inh: lowers PMA/ionomycin-induced NF-kB signal in 697 B cells; AID 435022; 697 B-cell NF-kB luciferase reporter, 16 h; 0.33% of 330,000 active; inhibition, % at 4 µM; in the data active means inhibition above about 35%
# Gli-Sufu block: Gli-Sufu pathway antagonism; AID 588413; 0.74% of 340,000 active; inhibition, % at 5 µM; Sufu-KO-LIGHT fibroblasts, Gli luciferase reporter luminescence;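 active means inhibition above about 55%, limit read from the data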;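 further: 0% = DMSO-treated cells and 100% = wells with medium but no cells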
# SMARCA2 activ: increases SMARCA2 function in MMTV reporter cells | MG213 cells, MMTV-luciferase reporter, dexamethasone, overnight | activation, % at 9.1 µM | 1% of 370,000 active | AID 652017; in the data active means activation above about 7.8%;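 further: 0% = vehicle wells and 100% = reference activator wells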
# esBAF inh: inhibitors of esBAF chromatin remodeling in mouse ES cells. Bmi1-luciferase knock-in reporter, 24 h; 100% = twice the neutral-well signal. reporter increase, % at 12.5 µM. 2% of 350,000 active; in the data active means activation above about 40%; inconclusive means no clear call, values can overlap the other calls;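 further: 0% = median of the plate's neutral control wells and 100% = double that signal; a rise in the Bmi1 reporter signal indicates esBAF inhibition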
# Jurkat NFkB inh: lowers PMA/ionomycin-induced NF-kB signal in Jurkat cells | 0.53% of 330,000 active | PMA/ionomycin-induced NF-kB luciferase reporter, luminescence | inhibition, % at 4 µM | AID 435003; in the data active means inhibition above about 50%
# Jurkat NFkB conf: inhibitors of the PMA/ionomycin-induced NF-kB reporter in Jurkat cells, retest; shares compounds with Jurkat NFkB inh; Jurkat NF-kB luciferase, 16 h; inhibition, % at 4 µM; 27% of 2,700 active;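 active means inhibition reaching about 45% at 4 µM in either replicate, limit read from the data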;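 further: plate controls were PMA/ionomycin stimulated DMSO wells for no effect and unstimulated DMSO wells for full effect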
# 697 NFkB conf: lowers PMA/ionomycin-induced NF-kB signal in 697 B cells; shares compounds with 697 NFkB inh; 697 B-cell NF-kB luciferase, 16 h; inhibition, % at 4 µM; 35% of 2,000 active; AID 449746; in the data active means inhibition mostly above about 28%, no sharp cut-off; inactive means mostly below about 22%
# * = called active by the depositor; i = inactive; ? = inconclusive; · = no result shown. Only some compounds are listed: those with a hit (about 3.3% of all), similar ones and a draw of the others.
SMILES,697 NFkB inh,Gli-Sufu block,SMARCA2 activ,esBAF inh,Jurkat NFkB inh,Jurkat NFkB conf,697 NFkB conf
COc1ccc(-c2cn3c4c(sc3n2)CCCC4)cc1,-292.2,-122.6,7.5,·,-191.0,-130.4,-346.5
Cc1ccc2c(c1)Cc1nc3ccccc3nc1-2,-262.3,-33.3,7.2,·,-188.5,-81.4,-252.0
COc1cccc2c1C(=O)O/C2=C/c1ccc2c(c1)OCO2,-342.3,·,3.2,-36.1,-63.2,·,-446.2
Cc1ccc(NC(=O)c2ccccc2)cc1,-130.4,-100.5,3.9,?,-89.2,·,·
C[C@@H]1CN([C@H](C)CO)C(=O)c2cccc(NC(=O)C3CC3)c2O[C@H]1CN(C)C(=O)Nc1ccc2c(c1)OCO2,·,·,·,-3.6,·,·,·
COc1ccc(C(=O)/C=C/Nc2ccc([N+](=O)[O-])cc2C)c(OC)c1,-5.2,-39.3,·,·,-14.4,·,·
Cc1cc(C(=O)Nc2cccc3c2O[C@H](CN(C)C(=O)Nc2ccc(C(F)(F)F)cc2)[C@@H](C)CN([C@@H](C)CO)C3=O)n(C)n1,·,·,·,5.0,·,·,·
O=[N+]([O-])c1ccccc1OCc1nc(-c2cccs2)no1,-165.6,-116.5,2.4,·,-162.3,-121.2,·
Cc1noc(C)c1NC(=O)Nc1ccc2c(c1)CC(=O)N([C@@H](C)CO)C[C@@H](C)[C@H](CN(C)C(=O)Nc1ccc(C(F)(F)F)cc1)O2,·,·,·,-4.4,·,·,·
COc1ccc(-c2nc(-c3ccccn3)no2)cc1,48.4*,69.0*,-7.7,·,76.8*,86.1*,38.8*
Clc1ccccc1Nc1nc(-c2cccnc2)cs1,-269.6,-56.5,2.5,29.2,-189.0,-96.3,-209.9
COc1cccc(OCc2ccc(Cl)cc2)c1C#N,-488.5,-248.3,6.8,·,-213.8,-212.6,-478.6
O=C(Nc1ccc2sccc2c1)c1ccc(Cl)s1,-323.2,-132.5,1.4,12.8,-223.8,-143.7,-306.2
CCc1c(C)sc(NC(=O)C2CC2c2ccccc2)c1C(N)=O (stereo not given),-488.3,-4.0,-1.2,15.8,-78.1,·,-269.2
Cc1cccnc1Nc1nc(-c2ccccc2)cs1,-252.1,-99.2,2.9,20.8,-151.8,-93.2,-232.3
Cc1cc(C(F)(F)F)c(C#N)c(SCC(=O)Nc2nc3ccccc3s2)n1,i,15.9,-6.9,-22.2,-76.8,·,-297.5
CCCCCn1c(=O)[nH]c2cc(C(=O)N3CCN(Cc4ccc5c(c4)OCO5)CC3)ccc2c1=O,104.5*,57.4*,-4.3,-35.8,63.6*,77.2*,84.8*
Cc1ccc(-c2cc3c(N=O)c4ccccc4c-3n[nH]2)cc1,57.8*,58.6*,-5.6,·,67.2*,72.3*,-31.6
CC(=O)c1ccc(NC(=O)CN2CCN(CC(=O)Nc3ccc(C(C)=O)cc3)CC2)cc1,0.5,-14.8,-1.4,-10.0,-3.7,·,·
Cc1ccccc1-c1n[nH]c(=S)n1/N=C/c1c(C)nn(-c2ccccc2)c1C,-274.2,-0.2,-0.7,·,-11.0,·,-18.8
CC[C@@]1(O)C(=O)OCc2c1cc1n(c2=O)Cc2cc3c(CN(C)C)c(O)ccc3nc2-1,-328.8,61.3*,-13.2,-46.3,73.0*,95.0*,-375.4
O=C(Nc1ccc(-c2nc3ccccc3s2)cc1)C1=COCCO1,-299.6,44.3,2.5,·,-61.1,·,-290.0
CC[C@@]1(O)C(=O)OCc2c1cc1n(c2=O)Cc2cc3c(N)cccc3nc2-1,77.5*,65.2*,-7.0,-74.2,81.2*,84.1*,1.2
O=C(Nc1ccc2c(c1)CCCN2C(=O)c1ccccc1)c1ccccc1Br,-333.3,-8.7,-0.2,1.8,-12.9,·,-180.0
NC(=O)c1ccsc1NC(=O)c1ccc2c(c1)CCCC2,-301.7,-142.3,4.8,-38.8,-182.8,-120.2,-358.5
SMILES,697 NFkB inh,Gli-Sufu block,SMARCA2 activ,esBAF inh,Jurkat NFkB inh,Jurkat NFkB conf,697 NFkB conf
Cc1cc(C(=O)NC2CCCc3c2cnn3-c2ccc(C)c(C)c2)n(C)n1 (stereo not given),49.4*,81.2*,-4.7,-23.6,62.2*,79.7*,102.2*
Cn1c(/C=N/Nc2nc3ccccc3[nH]2)nc2ccccc21,-238.9,-63.8,4.8,·,-170.6,-105.1,·
Cc1noc(C)c1NC(=O)Nc1ccc2c(c1)CC(=O)N([C@H](C)CO)C[C@@H](C)[C@@H](CN(C)S(=O)(=O)c1ccc(F)cc1)O2,·,·,·,-2.8,·,·,·
CCCCCCCCn1ccc(=N)cc1,78.3*,38.2,-8.3,·,80.0*,73.2*,63.8*
CC(C)Oc1cccc(C(=O)Nc2ccc(Br)cc2F)c1,-132.5,-77.9,2.8,·,-194.6,-119.9,·
C[C@H](CO)N1C[C@H](C)[C@@H](CN(C)C(=O)c2ccc3c(c2)OCO3)Oc2ncc(C#Cc3ccccc3F)cc2C1=O,·,·,·,2.9,·,·,·
